Where “and” joins values, the source holds several entries; their conditions need not be identical. Equal values may be shown once. Where a name gives a salt, the structure may show the parent alone.
Legend:
Assay in all cases: cell viability relative to vehicle control; higher = less cytotoxic
Conditions in all cases: 10 µM
[1] = test system: K562
In short: (§1)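 Mutant clones made by CRISPR editing and their isogenic wild-type counterparts, from four leukaemia lines, were exposed to a single 10 µM dose of each library compound for 48 h. The supernatant was then removed and CellTiter-Glo luminescence was read. Viability was reported as percent of the on-plate vehicle control.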

[2] = test system: MARIMO
In short: as §1

[3] = test system: MOLM14
In short: as §1

[4] = test system: OCI-AML2
In short: as §1

Row | SMILES | cell viability ([1]; SRSF2 genotype: SRSF2 P95H/wt) | cell viability ([1]; SRSF2 genotype: SRSF2 wt/wt) [%] | cell viability ([2]; SRSF2 genotype: SRSF2 P95H/wt) [%] | cell viability ([2]; SRSF2 genotype: SRSF2 wt/wt) [%] | cell viability ([3]; SRSF2 genotype: SRSF2 P95H/wt) [%] | cell viability ([3]; SRSF2 genotype: SRSF2 wt/wt) [%] | cell viability ([4]; SRSF2 genotype: P95H/wt) [%] | cell viability ([4]; SRSF2 genotype: wt/wt) [%]
1 | Cc1ccc(Nc2nccc(N(C)c3ccc4c(C)n(C)nc4c3)n2)cc1S(N)(=O)=O [Pazopanib] | 84.1% and 94.1% | 85.8 | 96 | 104 | 69.4 | 83 | 73.8 | 71.2
2 | CC(C)n1c(/C=C/C(O)CC(O)CC(=O)O)c(-c2ccc(F)cc2)c2ccccc21 (stereo unspecified) [Fluvastatin sodium (Lescol)] | 80.8% and 90.5% | 69.6 | 45.5 | 46.6 | 77.7 | 89.3 | 36.8 | 46.5
3 | C=CCS[S+]([O-])CC=C (stereo unspecified) [Allicin] | 92.6% and 104% | 91.8 | 96 | 84.9 | 99.8 | 99.8 | 89.2 | 105
4 | OCc1ccc(O[C@@H]2O[C@H](CO)[C@@H](O)[C@H](O)[C@H]2O)cc1 [Gastrodin (Gastrodine)] | 102% and 101% | 99.8 | 107 | 101 | 105 | 104 | 104 | 98.3
5 | CC1(C)CC[C@]2(C(=O)O[C@@H]3O[C@H](CO)[C@@H](O)[C@H](O)[C@H]3O)CC[C@]3(C)C(=CC[C@@H]4[C@@]5(C)CC[C@H](O[C@@H]6O[C@H](C(=O)O)[C@@H](O)[C@H](O)[C@H]6O[C@@H]6O[C@H](CO)[C@@H](O)[C@H](O)[C@H]6O)C(C)(C)[C@@H]5CC[C@]43C)[C@@H]2C1 [Ginsenoside Ro] | 101% and 95.6% | 95.9 | 102 | 110 | 100 | 98.5 | 97.8 | 109
6 | O=C(NC(Cc1cc(=O)[nH]c2ccccc12)C(=O)O)c1ccc(Cl)cc1 (stereo unspecified) [Rebamipide] | 99.4% and 101% | 96.4 | 96.9 | 100 | 104 | 101 | 94.8 | 102
7 | C[N+]1(C)CCCC1C(=O)[O-] (stereo unspecified) [Stachydrine] | 99.9% and 99.1% | 105 | 97.3 | 100 | 99.6 | 104 | 106 | 102
8 | O=C(Cn1nnc(-c2ccncc2)c1-c1ccccc1)Nc1ccc(-c2ccccc2)cn1 | 58% and 48.3% | 57.6 | 51.6 | 53.3 | 54.6 | 51.1 | 35.9 | 40.8
9 | CCC(C)C(NC(=O)C(C(C)CC)N(C)C(C)=O)C(=O)NC(C(=O)NC(CC(C)C)C(=O)C1(C)CO1)C(C)O (stereo unspecified) [Epoxomicin (BU-4061T)] | 1.56% and 1.91% | 0.91 | 0.3 | 0.71 | 0.14 | 0.17 | 0.15 | 0.14
10 | CC(C)(O)CC(=O)NCCn1ccc2ncnc(Nc3ccc(Oc4cccc(C(F)(F)F)c4)c(Cl)c3)c21 | 69.4% and 63.5% | 72.6 | 69.7 | 93.9 | 76.5 | 79.4 | 74.8 | 76.8
11 | CC(=O)c1cc(O)ccc1O [2',5'-Dihydroxyacetophenone] | 90.6% and 97.4% | 97.7 | 94.6 | 87.5 | 103 | 97.6 | 94.7 | 101
12 | C[C@H](CC[C@@H](O[C@@H]1O[C@H](CO[C@@H]2O[C@H](CO)[C@@H](O)[C@H](O)[C@H]2O)[C@@H](O)[C@H](O)[C@H]1O[C@@H]1O[C@H](CO)[C@@H](O)[C@H](O)[C@H]1O)C(C)(C)O)[C@H]1CC[C@@]2(C)[C@@H]3CC=C4[C@@H](CC[C@H](O[C@@H]5O[C@H](CO[C@@H]6O[C@H](CO)[C@@H](O)[C@H](O)[C@H]6O)[C@@H](O)[C@H](O)[C@H]5O)C4(C)C)[C@]3(C)[C@H](O)C[C@]12C [Mogroside V] | 94.9% and 96.3% | 101 | 92.7 | 104 | 104 | 104 | 103 | 97.7
13 | O=C(CCN1CCN(C(=O)OCc2cc(Cl)cc(Cl)c2)CC1)c1ccc2[nH]c(=O)oc2c1 | 88.6% and 96.5% | 94.5 | 87.2 | 106 | 83.1 | 98.8 | 88.2 | 109
14 | O=C1CCc2ccc(O)cc2N1 [7-Hydroxy-3,4-dihydrocarbostyril] | 110% and 104% | 102 | 105 | 112 | 107 | 103 | 101 | 107
15 | C[n+]1c2n(c(=O)c3ccccc31)CCc1c-2[nH]c2ccccc12 [Dehydroevodiamine] | 93.1% and 93.3% | 91.5 | 88.7 | 88.2 | 94.8 | 98.2 | 97.2 | 87.5
16 | COC(=O)N1CCN(Cc2cccc(NC(=O)Nc3ccc(C)nc3)c2F)CC1 | 89.4% and 89.7% | 96.5 | 91.9 | 94.2 | 100 | 99.9 | 88.4 | 87.2
17 | CC[C@@H]1C(=O)N(C)c2cnc(Nc3ccc(C(=O)NC4CCN(C)CC4)cc3OC)nc2N1C1CCCC1 | 1.43% and 2.65% | 1.81 | 6.52 | 5.37 | 0.17 | 0.13 | 0.53 | 2.92
18 | CC[N+](CC)(CC)CCOc1cccc(OCC[N+](CC)(CC)CC)c1OCC[N+](CC)(CC)CC [Gallamine triethiodide (Flaxedil)] | 96% and 97.9% | 91.8 | 101 | 96.8 | 101 | 99.5 | 99 | 95.4
19 | C=C1[C@H](O)C[C@H]2[C@@H](/C=C(\C)C(=O)[C@@]3(O)C[C@H](C)[C@H](O)[C@@H]3[C@H]1O)C2(C)C | 98.1% and 92% | 99 | 93.7 | 100 | 99.8 | 98.1 | 93.9 | 101

Row | SMILES | cell viability ([1]; SRSF2 genotype: SRSF2 P95H/wt) | cell viability ([1]; SRSF2 genotype: SRSF2 wt/wt) [%] | cell viability ([2]; SRSF2 genotype: SRSF2 P95H/wt) [%] | cell viability ([2]; SRSF2 genotype: SRSF2 wt/wt) [%] | cell viability ([3]; SRSF2 genotype: SRSF2 P95H/wt) [%] | cell viability ([3]; SRSF2 genotype: SRSF2 wt/wt) [%] | cell viability ([4]; SRSF2 genotype: P95H/wt) [%] | cell viability ([4]; SRSF2 genotype: wt/wt) [%]
20 | C[C@]12CCC3=C4CCC(=O)C=C4CC[C@H]3[C@@H]1CC[C@@]2(O)CC#N [Dienogest] | 104% and 96.7% | 102 | 93 | 107 | 100 | 103 | 104 | 106
21 | Nc1nc(-c2ccco2)c2cnn(Cc3ccccc3F)c2n1 [A2AR antagonist 1] | 76% and 77.7% | 72.9 | 73.4 | 70.2 | 88.9 | 98.6 | 91.6 | 88.5
22 | C[C@@H](O)[C@H]1C(=O)N2C(C(=O)O)=C(S[C@@H]3CN[C@H](C(=O)N(C)C)C3)[C@H](C)[C@H]12 [Meropenem] | 103% and 109% | 106 | 94.7 | 96.9 | 103 | 101 | 111 | 101
23 | O=c1c2cc(O[C@@H]3O[C@H](CO)[C@@H](O)[C@H](O)[C@H]3O)c(O)cc2oc2cc(O)c([C@@H]3O[C@H](CO)[C@@H](O)[C@H](O)[C@H]3O)c(O)c12 [Neomangiferin] | 95.1% and 100% | 97 | 93.8 | 91.2 | 99.4 | 100 | 101 | 97.7
24 | CCc1cc(C(N)=S)ccn1 [Ethionamide] | 97.4% and 93.4% | 91.2 | 97 | 98.1 | 106 | 100 | 94.3 | 97.7
25 | Cc1cc(C)c(CN2CCc3c(Cl)cc(-c4c(C)noc4C)c(Cl)c3C2=O)c(=O)[nH]1 | 78.7% and 87.1% | 87.5 | 74.8 | 65.4 | 77.6 | 79.8 | 77.4 | 86.5
26 | CC(C)(C#N)c1cc(Cn2cncn2)cc(C(C)(C)C#N)c1 [Anastrozole] | 102% and 109% | 107 | 97.4 | 105 | 103 | 99.1 | 93.5 | 95.3
27 | CC[C@H](C)C(=O)O[C@H]1C[C@@H](C)C=C2C=C[C@H](C)[C@H](CC[C@@H]3C[C@@H](O)CC(=O)O3)[C@H]21 [Lovastatin (Mevacor)] | 86.3% and 96.8% | 68.8 | 74 | 68.5 | 82.9 | 100 | 64.3 | 77.8
28 | Cc1nc(N)sc1-c1ccnc(Nc2ccc(N3CCOCC3)cc2)n1 | 59.9% and 67.6% | 64.5 | 40.8 | 44.3 | 5.52 | 4.7 | 9.4 | 13.7
29 | O=C(/C=C\n1cnc(-c2cc(C(F)(F)F)cc(C(F)(F)F)c2)n1)NNc1cnccn1 [Selinexor (KPT-330)] | 8.08% and 19.9% | 13.9 | 22.6 | 22.3 | 2.17 | 1.26 | 6.48 | 11.4
30 | CC(=O)Oc1cc(C)c(OC(C)=O)c2ccccc12 [Menadiol Diacetate] |  | 95.2 | 49.6 | 53.5 | 15.3 | 7.05 | 5.63 | 11.2
31 | CN(C)CCOC(c1ccccc1)c1ccccc1 [Diphenhydramine HCl (Benadryl)] | 91.2% and 88.2% | 85.9 | 76.8 | 91.7 | 88.3 | 85.8 | 87.8 | 92.3
32 | COc1ccc(Cl)cc1NC(=O)Nc1cc(C)nc2ccccc12 | 81.3% and 91.2% | 87 | 98.8 | 99.1 | 87.6 | 90.1 | 82.7 | 74.1
33 | NC(=O)Nc1sc(-c2ccc(F)cc2)cc1C(N)=O |  | 79.8 | 56.3 | 50 | 20.5 | 11 | 20.2 | 26.5
34 | CCC(CC)CC1(C(=O)Nc2ccccc2SC(=O)C(C)C)CCCCC1 | 94.6% and 96.2% | 103 | 96 | 97.5 | 90.1 | 95.5 | 83.2 | 85.5
35 | NCc1ccc(S(N)(=O)=O)cc1 [Mafenide Acetate] | 102% and 98.3% | 94.8 | 95.8 | 106 | 91.9 | 101 | 102 | 110
36 | Nc1cc(N)c(N)cc1N |  | 69.4 | 104 | 109 | 96.3 | 105 | 103 | 103
37 | O=C(O)CCC(=O)Nc1ccc(Br)cn1 [Bikinin] | 100% and 97.8% | 106 | 104 | 104 | 102 | 106 | 102 | 99.7
38 | COc1cc(F)c(C(C)C)cc1-c1ccc(C(F)(F)F)cc1CN1C(=O)O[C@H](c2cc(C(F)(F)F)cc(C(F)(F)F)c2)[C@@H]1C [Anacetrapib (MK-0859)] | 97.5% and 95.6% | 92.9 | 91.2 | 105 | 98.7 | 99 | 91.8 | 102
